Among the data in PubChem BioAssay AID1845227 (National Center for Advancing Translational Sciences (NCATS), 2023) are Potency values, retold here.

Records with an inconclusive call do not appear. Where a call stands in place of a potency, no number is given. Activity calls are given as the source filed them. Calls follow the shape of the dose curve; as a rule, active = well fitted inhibition curve with a large enough effect; inconclusive = small, poorly fitted or top-dose-only effect; inactive = no such curve, though single readings can be large or run the other way.

The test addresses Luciferin 4-monooxygenase (Photinus pyralis) (UniProt P08659). The test is described as follows: Confirmatory firefly luciferase (FLuc) qHTS assay for identification of artifact compounds. Conditions: purified FLuc enzyme, luminescence, 5 min; series mostly up to 38.9 µM. The procedure, abridged:
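Purified Photinus pyralis luciferase (10 nM) with D-luciferin and ATP each 10 uM, pH 7.6 Tris-acetate; compounds preincubated 15 min with substrate, 5 min after enzyme; luminescence normalized to no-enzyme and DMSO, 4-parameter Hill fit.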
On the technique in general: In qHTS, concentration-response curves come from the screen itself.
As to `COc1ccc(NC(=O)c2ncoc2-c2ccco2)cc1Cl`, the Potency entry is “inactive”.
Turning to `COc1ccc(C(=O)Nc2ccc3oc(-c4cccnc4)nc3c2)cc1`, the Potency entry is “inactive”.
Consider `Cc1nc(CC(=O)Nc2ccc(C)c(C)c2)cs1`, for which the Potency entry was “inactive”.
With `O=C(/C=C/c1ccc(O)c(O)c1)c1ccc(O[C@@H]2O[C@H](CO)[C@@H](O)[C@H](O)[C@H]2O)c(O)c1O`, the Potency entry is “inactive”.
As to `CC(C)c1ccc(Cn2c(COc3ccccc3)nc3ccccc32)cc1`, the Potency entry was “inactive”.
In the case of `Cc1ccc(NC(=O)CSc2ccc(-c3cccs3)nn2)cc1Cl`, the Potency result was “inactive”.
Next, `C[C@@H]1CC2(OC3C[C@@]4(C)C5=CC[C@H]6C(C)(C)C(O[C@@H]7OC[C@@H](O)[C@H](O)[C@H]7O)CC[C@@]67C[C@@]57CC[C@]4(C)C31)OC(O)C1(C)OC21` (stereo not given in full): “inactive”; `O=C(Nc1ccc(Oc2ccccc2)cc1)Nc1nnc(-c2ccncc2)s1`: “inactive”; `CCCS(=O)(=O)N1CC(=O)N(c2ccc(C)cc2C)C(C)(C(=O)NC2CCCCCC2)C1` (stereo not given): “inactive”.
Turning to `Nc1ncnc2c1ncn2[C@@H]1O[C@H](COP(=O)(O)OP(=O)(O)OC[C@H]2OC(O)[C@H](O)[C@@H]2O)[C@@H](O)[C@H]1O` (stereo not given in full), the Potency result is “inactive”.
In the case of `O=C(c1ccc2c(c1)N(Cc1ccccc1)C(=O)c1ccccc1S2(=O)=O)N1CCN(c2ccccc2)CC1`, the Potency result is “inactive”.
In the case of `O=C(Nc1nnc(-c2ccccc2)s1)c1ccc(S(=O)(=O)N2CCCC2)cc1`, the Potency entry was “inactive”.
On to `CCCc1cc(=O)[nH]c(SCc2nc(-c3ccccc3F)no2)n1`, for which the Potency result is “inactive”.
For `CC(C)(C)OC(=O)N1CCN(c2ccc(NCc3ccc(-c4ccc(C#N)cc4)nc3)cc2)CC1`, the Potency result was “inactive”.
As for `COc1ccc(CCNC(=O)c2c(C)oc3ncn(C)c(=O)c23)c(OC)c1`, the Potency result is “inactive”.
`CCOc1ccc2c(c1)C(C)=CC(C)(C)N2`: the Potency result was “inactive”.
With `CCc1ccccc1NC(=O)c1nc(-c2ccncc2)no1`, the Potency result was “inactive”.
Next, `Cc1cn2c(=O)cc(COC(=O)c3cccc(NC(=O)c4ccccc4C)c3)nc2s1`: “inactive”.
For the compound `CC1=CC23C(=O)C(C=C(CO)[C@@H](O)[C@]2(O)[C@H]1O)[C@H]1[C@@H](C[C@H]3C)C1(C)C` (stereo not given in full), the Potency result is “inactive”.
`Cc1ccc(CNS(=O)(=O)c2ccc(-c3cc(C(F)(F)F)on3)s2)cc1`: the Potency result was “inactive”.
On to `CO[C@H]1[C@@H](O)[C@H](N)[C@@H](O[C@H]2O[C@H]([C@H](C)N)CC[C@H]2N)[C@H](O)[C@@H]1N(C)C(=O)CN`, for which the Potency result is “inactive”.
Next, `O=C(NCCS(=O)(=O)N1CCN(c2ccc(F)cc2)CC1)C1CC(=O)N(c2ccc(F)cc2)C1` (stereo not given): “inactive”; `COc1ccc(-c2cc(C(=O)Nc3cc(C(F)(F)F)ccc3Cl)no2)cc1`: “inactive”; `CCOc1ccccc1NC(=O)CSc1nc2c(oc3ccccc32)c(=O)n1-c1ccc(F)cc1`: “inactive”.
Next, `COc1ccc(CNC(=O)C(C)n2nc(C)c3c(C)n(-c4ccccc4)nc3c2=O)c(OC)c1` (stereo not given): “inactive”; `Cc1cccc(NC(=O)COC(=O)CCCC2=NS(=O)(=O)c3ccccc3N2)c1`: “inactive”.
As for `CC(C)=CCC/C(C)=C/C=O`, the Potency result is “inactive”.
The value for `CC1CCN(c2nc3ccccc3nc2SCC(=O)Nc2ccccc2C(C)C)CC1` was “inactive”; that for `O=C1c2ccccc2C(=O)N1c1cccc2cnccc12` was “inactive”; that for `Cc1nnc(NC(=O)c2nc(S(=O)(=O)Cc3ccccc3)ncc2Cl)s1` was “inactive”.
The value for `COc1ccc(NC(=O)C(C)n2nc(-c3cc(C)ccc3C)c3c(c2=O)CCCC3)cc1` (stereo not given) was “inactive”; that for `COc1cc(Br)c(/C=C(\C#N)c2nc3ccccc3[nH]2)cc1OC` was “inactive”.
With `CCOc1ccc(N=C(C)Nc2ccc(OCC)cc2)cc1`, the Potency entry is “inactive”.
The value for `CCCOC(=O)c1ccc(NC(=O)C2CC(=O)N(c3ccc(C)cc3)C2)cc1` (stereo not given) was “inactive”; that for `COc1ccc(C2Nc3ccccc3C(=O)N2Cc2ccccc2)cc1Oc1ccc(NC(C)=O)cc1` (stereo not given) was “inactive”.
